Results as given in the supplement of paper PMC3414501.
Counter-ions that a name gives are not always drawn.

How the values were obtained:
[1] = tested on: S. cerevisiae SK1 pCDA2-eGFP (USY613), sporulating; assay: CDA2-GFP sporulation assay sensitivity score (z-score vs DMSO controls); higher = stronger inhibition of sporulation, active = hit call of the paper;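 also: active if sensitivity score above 5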
[2] = tested on: S. cerevisiae AD1-9 (efflux-pump deficient), vegetative growth in YPD; assay: growth sensitivity score (doubling time z-score vs DMSO controls); higher = slower growth, strongly negative scores also mark growth inhibition (complete suppression), active = hit call of the paper
Summary of the method: (§1)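 Optical density of Saccharomyces cerevisiae cultures in microtiter plates was followed every 15 min for 24 hours after seeding at an OD600 of 0.065. Eight solvent-only wells were run per experiment. Growth sensitivity scores were found by subtracting the solvent-only mean from the compound mean and dividing by the solvent-only standard deviation.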

[3] = tested on: S. cerevisiae BY4741 (wild-type), vegetative growth in YPD; assay: as above
Summary of the method: as §1

Row | SMILES | CDA2-GFP sporulation assay sensitivity score [1] | growth sensitivity score [2] | growth sensitivity score [3]
1 | CN(C)CCC[C@@]1(c2ccc(F)cc2)OCc2cc(C#N)ccc21 [Escitalopram oxalate] (stock concentration (mM, diluted 1:100): 7.9) | 0.99 (inactive) | -1.47 (inactive) | 0.93 (inactive)
2 | Clc1ccccc1C(c1ccccc1)(c1ccccc1)n1ccnc1 [Clotrimazole] (stock concentration (mM, diluted 1:100): 10) | 3.7 (inactive) | 2.49 (active) | 62.8 (active)
3 | CC(C)[C@H](N)C(=O)OCCOCn1cnc2c(=O)nc(N)[nH]c21 [Valaciclovir hydrochloride] (stock concentration (mM, diluted 1:100): 9) | 0.8 (inactive) | -0.28 (inactive) | 0.36 (inactive)
4 | NC(N)=Nc1nc(CSCC/C(N)=N/S(N)(=O)=O)cs1 [Famotidine] (stock concentration (mM, diluted 1:100): 10) | 0.3 (inactive) | -2.06 | -0.98 (inactive)
5 | CC(C(=O)O)c1ccc(-c2ccccc2)c(F)c1 (stereo unspecified) [Flurbiprofen] (stock concentration (mM, diluted 1:100): 11.4) | -0.22 (inactive) | 0.77 (inactive) | 0.01 (inactive)
6 | CN1CCCC(n2nc(Cc3ccc(Cl)cc3)c3ccccc3c2=O)CC1 (stereo unspecified) [Azelastine hydrochloride] (stock concentration (mM, diluted 1:100): 9.1) | 0.63 (inactive) | 11 (active) | 0.19 (inactive)
7 | CN(CCOc1ccc(CC2SC(=O)NC2=O)cc1)c1ccccn1 (stereo unspecified) [Rosiglitazone maleate] (stock concentration (mM, diluted 1:100): 7.6) | 1.38 (inactive) | 2.19 (active) | 1.82 (inactive)
8 | Cc1occc(=O)c1O [Maltol] (stock concentration (mM, diluted 1:100): 10) | 1.2 (inactive) | -1.16 (inactive) | -0.74 (inactive)
9 | O=C(O[C@@H]1Cc2c(O)cc(O)cc2O[C@@H]1c1cc(O)c(O)c(O)c1)c1cc(O)c(O)c(O)c1 [Epigallocatechin gallate] (stock concentration (mM, diluted 1:100): 10) | -1.44 (inactive) | -3.35 | 0.97 (inactive)
10 | CCOC(=O)C1=C(C)NC(C)=C(C(=O)OC)C1c1cccc([N+](=O)[O-])c1 (stereo unspecified) [Nitrendipine] (stock concentration (mM, diluted 1:100): 10) | 10.3 (active) | 23.1 (active) | 1.09 (inactive)
11 | O=[N+]([O-])c1cccc2cn[nH]c12 [7-Nitroindazole] (stock concentration (mM, diluted 1:100): 10) | 2.93 (inactive) | -1.05 (inactive) | 0.06 (inactive)
12 | O=C1[C@H]2CCCC[C@H]2C(=O)N1CCCCN1CCN(c2nsc3ccccc23)CC1 [Perospirone hydrochloride] (stock concentration (mM, diluted 1:100): 9.4) | 2.69 (inactive) | 2.19 (active) | 3.13 (active)
13 | COc1cccc2c1C(=O)c1c(O)c3c(c(O)c1C2=O)C[C@@](O)(C(=O)CO)C[C@@H]3O[C@H]1C[C@H](N)[C@@H](O)[C@H](C)O1 [Epirubicin hydrochloride] (stock concentration (mM, diluted 1:100): 9.4) | -0.4 (inactive) | 93.9 (active) | 11.8 (active)
14 | CC(=O)Oc1ccccc1C(=O)Nc1ncc([N+](=O)[O-])s1 [Nitazoxanide] (stock concentration (mM, diluted 1:100): 10) | 7.92 (active) | 0.16 (inactive) | 1.77 (inactive)
15 | CN(CCOc1ccc(NS(C)(=O)=O)cc1)CCc1ccc(NS(C)(=O)=O)cc1 [Dofetilide] (stock concentration (mM, diluted 1:100): 10) | -0.99 (inactive) | -1.59 (inactive) | -2.19
16 | CSc1nc2cc(Cl)c(Oc3cccc(Cl)c3Cl)cc2[nH]1 [Triclabendazole] (stock concentration (mM, diluted 1:100): 10) | 0.58 (inactive) | 74.8 (active) | 168 (active)
17 | C[C@@H](O)[C@H]1C(=O)N2C(C(=O)O)=C(S[C@@H]3CN[C@H](C(=O)N(C)C)C3)[C@H](C)[C@H]12 [Meropenem] (stock concentration (mM, diluted 1:100): 11.4) | -2.33 (inactive) | 0.68 (inactive) | -1.19 (inactive)
18 | CN1CCCCC1CCN1c2ccccc2Sc2ccc([S+](C)[O-])cc21 (stereo unspecified) [Mesoridazine] (stock concentration (mM, diluted 1:100): 10) | -0.29 (inactive) | 278 (active) | 66 (active)
19 | Nc1ccn([C@@H]2CS[C@H](CO)O2)c(=O)n1 [Lamivudine] (stock concentration (mM, diluted 1:100): 9.9) | 1.14 (inactive) | -1.68 (inactive) | -0.39 (inactive)

Row | SMILES | CDA2-GFP sporulation assay sensitivity score [1] | growth sensitivity score [2] | growth sensitivity score [3]
20 | COc1ccc2cc([C@H](C)C(=O)O)ccc2c1 [Naproxen sodium] (stock concentration (mM, diluted 1:100): 10) | 1.69 (inactive) | 1.41 (inactive) | -0.72 (inactive)
21 | CN1CCC(=C2c3ccccc3C=Cc3ccccc32)CC1 [Cyproheptadine hydrochloride] (stock concentration (mM, diluted 1:100): 10) | 14 (active) | 9.58 (active) | 3.38 (active)
22 | CN1CCC(=C2c3ccccc3CC(=O)c3sccc32)CC1 [Ketotifen fumarate] (stock concentration (mM, diluted 1:100): 8.9) | 4.44 (inactive) | -0.77 (inactive) | 0.49 (inactive)
23 | Cc1ccc(NC(=O)c2ccc(CN3CCN(C)CC3)cc2)cc1Nc1nccc(-c2cccnc2)n1 [Imatinib mesylate] (stock concentration (mM, diluted 1:100): 8.4) | 7.85 (active) | 7.33 (active) | 0.53 (inactive)
24 | CNNCc1ccc(C(=O)NC(C)C)cc1 [Procarbazine hydrochloride] (stock concentration (mM, diluted 1:100): 8.6) | -0.1 (inactive) | -0.84 (inactive) | 0.69 (inactive)
25 | COCCOC(=O)C1=C(C)NC(C)=C(C(=O)OC(C)C)C1c1cccc([N+](=O)[O-])c1 (stereo unspecified) [Nimodipine] (stock concentration (mM, diluted 1:100): 10) | 0.44 (inactive) | 260 (active) | 0.46 (inactive)
26 | Clc1ccccc1CN1CCc2sccc2C1 [Ticlopidine hydrochloride] (stock concentration (mM, diluted 1:100): 8.7) | 2.24 (inactive) | 1.32 (inactive) | 0.36 (inactive)
27 | OCCN1C[C@H](O)[C@@H](O)[C@H](O)[C@H]1CO [Miglitol] (stock concentration (mM, diluted 1:100): 10) | 1.46 (inactive) | -2.16 | -1.34 (inactive)
28 | Cc1ccc(O)c([C@H](CCN(C(C)C)C(C)C)c2ccccc2)c1 [Tolterodine tartrate] (stock concentration (mM, diluted 1:100): 6.9) | 1.84 (inactive) | 2.36 (active) | 0.36 (inactive)
29 | CCCCc1nc(Cl)c(CO)n1Cc1ccc(-c2ccccc2-c2nnn[nH]2)cc1 [Losartan potassium] (stock concentration (mM, diluted 1:100): 9.2) | -0.41 (inactive) | -1.21 (inactive) | -0.26 (inactive)
30 | CC(C)(C)C(O)/C=C/c1ccc2c(c1)OCO2 (stereo unspecified) [Stiripentol] (stock concentration (mM, diluted 1:100): 10) | 5.09 (inactive) | 5.27 (active) | 2.6 (active)
31 | COc1ccc(C2CNC(=O)C2)cc1OC1CCCC1 (stereo unspecified) [Rolipram] (stock concentration (mM, diluted 1:100): 10) | -2.81 (inactive) | -1.05 (inactive) | -0.71 (inactive)
32 | CN1C2CCCC1CC(NC(=O)c1nn(C)c3ccccc13)C2 (stereo unspecified) [Granisetron hydrochloride] (stock concentration (mM, diluted 1:100): 9) | 2.25 (inactive) | -1.22 (inactive) | -0.57 (inactive)
33 | CC(=O)NCCCCCCNC(C)=O [Hexamethylene bisacetamide] (stock concentration (mM, diluted 1:100): 10) | 0.71 (inactive) | 1.99 (inactive) | 1.69 (inactive)
34 | CN(C/C=C/C#CC(C)(C)C)Cc1cccc2ccccc12 [Terbinafine hydrochloride] (stock concentration (mM, diluted 1:100): 8.9) | -2.07 (inactive) | 30.1 (active) | 93.8 (active)
35 | NC1CCN(c2nc3c(cc2F)c(=O)c(C(=O)O)cn3-c2ccc(F)cc2F)C1 (stereo unspecified) [Tosufloxacin tosylate] (stock concentration (mM, diluted 1:100): 7) | 1.34 (inactive) | 1.02 (inactive) | -0.39 (inactive)
36 | CC(C)NCC(O)COc1ccc(CCOCC2CC2)cc1 (stereo unspecified) [Betaxolol hydrochloride] (stock concentration (mM, diluted 1:100): 10) | 7.8 (active) | -0.35 (inactive) | 0.42 (inactive)
37 | CN1CCC(=C2c3ccccc3CCc3sccc32)CC1 [Pizotyline] (stock concentration (mM, diluted 1:100): 10) | -0.44 (inactive) | 161 (active) | 5.7 (active)
